Screens from PubChem BioAssay.
Sampled rows, rich in hits. Any-hit rate of the full collection: about 1.8%.
TRPML1 inh = human mucolipin-1 channel inhibition; activity change, negative = inhibition, % (no concentration beside the values); TRPML1-inducible cells, Ca2+ dye fluorescence, FDSS; stronger effect = lower value; inhibition of EC80 agonist-evoked calcium signal; Q9GZU1; hit rate 0.02% among 390,000; AID 624415; in the data active means activity change below about -50%; inconclusive means between about -30% and that limit;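 further: stimulus is agonist 54-4 at its EC80 concentration; on the % scale 0 is the no-effect control and ±100 the full control effect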
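Calcium fluorescence in TRPML1-DL cells induced overnight with Tet: a 110 s read after compound pin addition, then a 110 s antagonist read after challenge with 54-4 at 4 uM final (EC80).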
HEK293 tox = cytotoxicity counter-screen for GLP-1 receptor inverse agonists | HEK293 cAMP-luciferase reporter cells, luminescence, 24 h | Potency, µM (titrated, usually from 38.3 µM), for inactives: at the highest dose activity change, negative = inhibition, hits mostly inhibitors | hit rate 0.13% among 410,000;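 further: loss of luciferase light is scored as toxicity; potency means the concentration at half of the fitted maximal effect; on the % scale 0 is the no-effect control and ±100 the full control effect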
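Luminescence readout: signal drop marks cytotoxicity. Plated cells grew 12 h at 37 °C, 5% CO2, received 23 nL compound for 24 h, then got luciferase reagent, read after 12 min at RT.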
GLP-1R agonist = agonists of human GLP-1 receptor. P43220. Potency, µM (doses to about 45.6 µM), inactives show at the top dose activation, actives largely listed as activators. HEK293 GLP-1R CRE-luciferase, luminescence, 4-6 h; cells express a hypersensitive GLP-1R form. AID 624172. hit rate 0.007% among 380,000; further: potency means the concentration at half of the fitted maximal effect; % of control where 0% means no effect
Target sequence (P43220 whole entry, looked up): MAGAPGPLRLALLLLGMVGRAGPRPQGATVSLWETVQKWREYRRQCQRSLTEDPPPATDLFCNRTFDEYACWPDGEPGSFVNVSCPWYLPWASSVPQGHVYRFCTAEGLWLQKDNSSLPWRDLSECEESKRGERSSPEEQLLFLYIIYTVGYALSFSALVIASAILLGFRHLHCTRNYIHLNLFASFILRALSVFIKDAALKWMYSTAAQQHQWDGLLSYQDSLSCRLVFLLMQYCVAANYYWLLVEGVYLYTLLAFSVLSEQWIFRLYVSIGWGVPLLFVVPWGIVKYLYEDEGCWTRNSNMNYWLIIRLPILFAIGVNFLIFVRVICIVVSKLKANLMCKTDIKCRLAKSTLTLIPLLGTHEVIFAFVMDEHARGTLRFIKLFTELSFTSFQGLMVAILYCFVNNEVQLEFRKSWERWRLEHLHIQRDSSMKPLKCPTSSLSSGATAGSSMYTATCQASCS
GLP1R inv ag = acts as inverse agonist at human GLP-1 receptor. HEK293 GLP-1R CRE-luciferase, luminescence, 24 h; GLP-1R form is constitutively active. Potency, µM (top dose mostly 38.3 µM), for the others: at the top dose activity change, negative = inhibition, hits mostly inhibitors. hit rate 1.6% among 410,000. AID 624417; further: potency means the concentration at half of the fitted maximal effect; on the % scale 0 is the no-effect control and ±100 the full control effect; nearly all actives have a fitted effect of over 55% in size
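HEK293 cells stably co-expressing constitutively active GLP-1R and a cAMP-responsive luciferase reporter were seeded in DMEM with 10% Nu serum, given compounds after 12 h, and incubated 24 h at 37 deg C. Luminescence was then read.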
TRPML1 ag = activates the human TRPML1 channel. Q9GZU1. TRPML1-expressing cells, Ca2+ dye fluorescence, FDSS. activation, % (concentration not given with the values). hit rate 0.12% among 410,000. AID 624414; in the data active means activation above about 50%; inconclusive means mostly about 30% to 49%; further: 0% is about no effect
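Cells: TRPML1-DL, 1X Tet inducer, ~16 h at 37 degrees C/5% CO2. Dye: ABD Ca8 no-wash + quencher, 45-90 min RT. Read: 10 s baseline, compound add, 110 s agonist phase; 54-4 EC80 (4uM final), 110 s antagonist phase.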
* marks the source's active call; other numbers are inactive results; ? = inconclusive; / = no result given. Unless noted, the call rests on the fitted dose curve; in most records, active means well fitted curve in the direction sought with a large enough effect; inconclusive means small, poorly fitted or top-dose-only effect, or another doubt; inactive means no such curve, though single readings can be large; an effect the other way counts as inactive or inconclusive.

SMILES	TRPML1 inh	HEK293 tox	GLP-1R agonist	GLP1R inv ag	TRPML1 ag
COc1cc(NC(=S)N2CCC(C(O)(c3ccccc3)c3ccccc3)CC2)cc(OC)c1	-6	4%	-5%	10µM*	1
COc1cccc(-c2csc(N3CCN(CC(=O)NNC(=O)c4ccc(Br)cc4)CC3)n2)c1	-10	4%	-3%	11µM*	2
COc1cc(NC(=O)N2CCC3(CC2)Nc2cc(F)ccc2-n2cccc23)cc(OC)c1OC	-1	-21%	/	?	1
CC(=O)Oc1ccc(C2(c3ccc(OC(C)=O)cc3)Oc3ccccc3NC2=O)cc1	/	/	5%	/	/
CC(=O)c1ccc(NC(=O)c2ccc(-c3nc(CSc4ccccc4)c(C)o3)cc2)cc1	2	-1%	/	-3%	0
COc1ccc(-c2nn3c(-c4cc(-c5ccccc5)n[nH]4)nnc3s2)cc1OC	/	/	/	/	-1
Cc1oc(-c2ccc(C(=O)Nc3cccc(C(F)(F)F)c3)cc2)nc1CSc1ccccc1	-4	-22%	/	2.2µM*	2
CCCN(CCC)c1nc(N)nc(C#N)n1	/	/	/	/	-1
CCC(C(=O)NCCc1ccc(Cl)cc1)n1ccc2cc(S(=O)(=O)N3CCCCC3)ccc21 (configuration not stated)	5	-7%	/	?	-1
Cc1ccc(C)c(N2CCN(C(=S)Nc3ccc4nc(N5CCN(C)CC5)cc(C)c4c3)CC2)c1	/	-14%	8%	2.5µM*	/
Cc1ccc(S(=O)(=O)N2CCN(c3nc(-c4ccncc4)nc4ccccc34)CC2)cc1	/	/	/	/	0
COc1ccc(S(=O)(=O)N(CC(=O)N2CCN(c3ccccc3OC)CC2)c2ccccc2)cc1	-4	-10%	-3%	10µM*	-1
CCc1ccc(-n2c(=O)c3ccc(C(=O)NCCc4ccccc4)cc3n(Cc3ccccc3C#N)c2=O)cc1	-2	0%	-6%	14%	1
CCC(C)Oc1nc(C)cc(C)c1S(=O)(=O)c1ccccc1C (configuration not stated)	13	7%	2%	8.9µM*	7
Cc1cccc(C(=O)NC(=S)NNC(=O)c2ccccc2Cl)c1	18	-18%	-2%	-15%	68*
Cc1ccc(CN2CCSc3ccc(C(=O)NCCCN4CCN(C)CC4)cc32)cc1	0	?	30%	5.6µM*	0
O=C(NC(=S)Nc1ccc(-c2ccccc2)cc1)c1ccccc1	-9	?	2%	?	1
C=CCNC(=S)Nc1sc2c(c1C(=O)OCC)CCN(C(=O)OCC)C2	1	-8%	6%	5%	2
CC(C)CNC(=S)N1CCN(C(c2ccccc2)c2ccccc2)CC1	13	-11%	3%	2.8µM*	3
CCOC(=O)c1cnc2ccc(C)cc2c1Nc1ccc(OCc2ccccc2Cl)cc1	63	0%	/	11µM*	2
C[C@@H]1CCN(C(=O)[C@H](CCCNC(=N)N)NS(=O)(=O)c2cccc3c2NC[C@H](C)C3)[C@@H](C(=O)O)C1	/	/	1%	/	/
O=[N+]([O-])c1ccc(O)c(/C=N/NC(=S)Nc2ccc(Cl)cc2Cl)c1	7	-28%	0%	2µM*	1
CCN1CCN(c2ccc(Nc3ccnc4ccccc34)cc2)CC1	40	-17%	-5%	3.5µM*	4
CC(=O)N(CC(O)CO)c1c(I)c(C(=O)NCCO)c(I)c(C(=O)NCC(O)CO)c1I (configuration not stated)	/	/	8%	/	/
O=c1cc(-c2cccs2)oc2ccc(Cl)cc12	1	5%	5%	0%	0
CCC1=NN(C(=O)c2ccc(Br)cc2)C(O)(c2ccccc2)C1 (configuration not stated)	-7	?	-3%	0.56µM*	0
CCn1c(C(=O)N2CCCC(C(=O)N3CCN(c4ccccc4)CC3)C2)cc2sccc21 (configuration not stated)	?	52%	/	-2%	61*
